Only a selection was taken, and hits are over-represented in it overall.
LmPK inh = LmPK (Leishmania mexicana) enzyme inhibition; purified LmPK, Kinase-Glo ATP luminescence, 1 h; Q27686; 0.37% of 290,000 active; AID 1721; Potency, µM (doses to about 57.5 µM), for inactives: at the top dose activity change, negative = inhibition, usual class: inhibitors; active = well fitted curve in the direction sought with a large enough effect; inconclusive = small, poorly fitted or top-dose-only effect, or another doubt; inactive = no such curve, though single readings can be large; an effect the other way counts as inactive or inconclusive; also: potency is read from the fitted curve at half-maximal effect; % is scaled to controls: 0 for no effect and ±100 for the full control effect
Target sequence (Q27686 whole entry, looked up): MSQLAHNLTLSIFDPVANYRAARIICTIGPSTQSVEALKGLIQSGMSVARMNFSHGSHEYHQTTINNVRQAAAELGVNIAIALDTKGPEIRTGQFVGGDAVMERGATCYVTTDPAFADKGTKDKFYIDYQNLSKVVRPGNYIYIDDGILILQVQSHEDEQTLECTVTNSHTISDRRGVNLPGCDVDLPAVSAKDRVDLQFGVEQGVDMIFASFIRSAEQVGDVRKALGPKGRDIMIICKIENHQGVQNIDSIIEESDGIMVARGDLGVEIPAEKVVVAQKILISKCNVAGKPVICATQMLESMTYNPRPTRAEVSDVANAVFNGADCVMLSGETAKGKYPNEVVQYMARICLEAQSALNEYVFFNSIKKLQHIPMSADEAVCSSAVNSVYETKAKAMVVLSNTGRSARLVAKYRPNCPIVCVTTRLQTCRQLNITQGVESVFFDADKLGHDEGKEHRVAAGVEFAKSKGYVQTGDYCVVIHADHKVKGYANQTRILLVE
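Pyruvate kinase activity monitored as ATP production (luciferase luminescence). Conditions: 0.1 nM enzyme, 0.5 mM PEP, 0.1 mM ADP, 1 h, RT; normalized against uninhibited and no-enzyme wells.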
CHX counter = affects cycloheximide protein synthesis inhibition readout, counter-screen | cell reporter, cycloheximide protein synthesis inhibition counterscreen | max response, % | 12% of 300,000 active; in the data active = max response mostly above about 13%, no sharp cut-off; inactive = mostly below about 14%; also: read at 38.3 µM for the half of the compounds with a filed dose; 0% is about no effect
Tb PYK inh = blocks Trypanosoma brucei pyruvate kinase; Potency, µM (titrated, usually from 76.8 µM), for inactives: at the highest dose activity, negative = inhibition, most hits filed as inhibitors; 0.12% of 410,000 active; AID 624173; Q57TT1; TbPYK enzyme, Kinase-Glo Plus ATP luminescence, 45 min; active = well fitted curve in the direction sought with a large enough effect; inconclusive = small, poorly fitted or top-dose-only effect, or another doubt; inactive = no such curve, though single readings can be large; an effect the other way counts as inactive or inconclusive; also: potency is read from the fitted curve at half-maximal effect; % is scaled to controls: 0 for no effect and ±100 for the full control effect; nearly all actives have a fitted effect of over 50% in size
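In this concentration-response screen, enzyme-free wells defined baseline while DMSO plates tracked drift. Each reaction combined TbPYK, substrate, compound and 130 uM ADP for 45 min at room temperature. Kinase-Glo Plus luminescence gave the signal.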
Shiga toxin inh = Shiga toxin inhibition; inhibition, % at 38.7 µM; Vero cells, Shiga toxin protein synthesis inhibition reporter; 9.2% of 290,000 active; in the data active = inhibition mostly above about 28%, no sharp cut-off; inactive = mostly below about 43%; also: 0% is about no effect
NS1 inh = blocks influenza NS1 protein function; Potency, µM (highest dose often 46.1 µM), inactives show at the top dose activity, positive = more growth; 0.4% of 270,000 active; AID 2326; also: potency is read from the fitted curve at half-maximal effect; actives are rising curves; nearly all actives have a fitted effect of over 50% in size
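S. cerevisiae expressing influenza A NS1, grown in glucose, washed, then diluted 1:100 into pH 6.0 -URA galactose medium with 23 nl compound. Growth recovery read as OD600; NS1-free strain serves as control.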
SARS PLP yeast = blocks SARS-CoV papain-like protease in a yeast assay; 0.19% of 330,000 active; Potency, µM (highest dose often 32.9 µM), inactives show at the highest dose activity, positive = growth rescue, most hits filed as activators; AID 485353; S. cerevisiae expressing SARS-CoV PLpro, growth rescue; also: potency is read from the fitted curve at half-maximal effect; 0% is about no effect; nearly all actives have a fitted effect of over 55% in size
* hit, by the source's call; ? = inconclusive; / = no result shown; + = active, no number. Unless noted, calls follow the shape of the full dose curve.

SMILES	LmPK inh	CHX counter	Tb PYK inh	Shiga toxin inh	NS1 inh	SARS PLP yeast
Cc1ccc(C(=O)Nc2nnc(-c3ccncc3)o2)cc1	-10%	9.8*	2%	23	9%	-8%
CC1=NC(=O)C(N=Nc2cccc(O)c2)N1c1ccccc1 (configuration not stated)	2%	27*	0%	55*	-6%	-4%
COc1ccc(-c2cn3cccnc3n2)cc1NC(=O)Nc1ccc(Cl)cc1	/	/	1%	/	/	/
CCCCn1nnnc1C1(C)CCC(=O)N1Cc1cccnc1 (configuration not stated)	/	/	-1%	/	/	/
CC(C(=O)OCc1nnc(-c2ccccc2)o1)N1C(=O)c2ccccc2C1=O (configuration not stated)	5%	32*	6%	92*	-58%	8%
Cc1ccn2c(Nc3ccccc3)c(-c3c[nH]c4ccccc34)nc2c1	/	/	2%	/	/	/
COC(=O)c1cc2c(ccn2-c2ccc(F)cc2)n1Cc1ccc(OC(C)=O)cc1	4%	59*	-5%	122*	?	22%
COc1ccc(NC(=O)c2ccc3ncsc3c2)cc1	0%	58*	-10%	114*	-6%	0%
CCN(CC)CCN=c1c(C)nc(C#N)c(N)n1O	/	/	6%	/	/	/
C=CCn1c(C)cc(C(=O)COC(=O)C2CC(=O)N(Cc3ccccc3)C2)c1C (configuration not stated)	6%	12*	1%	36	-9%	3%
O=C(Nc1cccc(C(=O)N2CCOCC2)c1)c1ccccc1	-6%	-2	3%	-8	-4%	2%
COCCN(CCOC)S(=O)(=O)c1ccc(C(=O)Nc2sc3c(c2C(N)=O)CCCCC3)cc1	5%	33*	2%	63*	4%	11%
COc1ccccc1NC(=O)CN(C)S(=O)(=O)c1ccc2c(c1)c(=O)n(C)c(=O)n2C	/	/	-4%	/	/	/
CC(C)(C)Sc1ccc2nc3c(n2c1)CCCC3	1%	15*	2%	35	-15%	?
OC1COC(OCc2ccccc2)C(O)C1O (configuration not stated)	4%	-2	3%	-14	4%	1%
O=C(Nc1ccc([N+](=O)[O-])cc1O)Nc1ccccc1Br	/	36*	/	61*	/	/
CCOC(=O)c1cccc(NC(=O)[C@H](CSCc2ccccc2)N2Cc3ccccc3C2=O)c1	/	/	2%	/	/	/
O=C(NN=C1CCCC1)c1ccc(Cl)cc1	-9%	41*	-10%	72*	2%	-1%
O=C(Nc1cc(Oc2ccc(Cl)cc2)cc([N+](=O)[O-])c1)c1ccco1	3%	47*	-3%	74*	-17%	-37%
CCN(CC1CCCO1)C(=O)c1cc(COc2ccccc2SC)on1 (configuration not stated)	2%	55*	-4%	82*	-12%	-2%
CN1CCc2c(sc3c2C(=O)NC(c2ccccc2)N3)C1 (configuration not stated)	2%	20*	-8%	+	9%	6%
CCC(C(=O)Nc1ccc(C)c(Cl)c1)n1c(=O)c(-c2ccccc2NC(C)=O)nc2ccccc21 (configuration not stated)	/	/	-5%	/	/	/
Cc1nc2ccn(Cc3cccs3)c(=O)c2cc1C(=O)N1CCN(c2ccccc2F)CC1	/	/	-5%	/	/	/
CCOC(=O)CN1C(=O)S/C(=C/c2cc(C)n(-c3ccccn3)c2C)C1=O	4%	59*	-3%	69*	10%	0%
O=C(N/N=C(\c1ccccc1)c1ccccn1)c1cccc([N+](=O)[O-])c1	8%	5	-3%	-5	/	-20%
SMILES	LmPK inh	CHX counter	Tb PYK inh	Shiga toxin inh	NS1 inh	SARS PLP yeast
Cc1cc2nc(-c3ccc(SCC(=O)N4CCOCC4)nc3)[nH]c2cc1C	-18%	33*	2%	70*	2%	-2%
Cc1cccc(C(O)c2ncc(-c3ccc4ccccc4c3)[nH]2)c1C (configuration not stated)	/	/	-3%	/	/	/
CCCn1c(CCNC(=O)c2ccco2)nc2ccccc21	1%	-3	0%	-1	-6%	-3%
O=C(Nc1ccccc1)Nc1ccccc1Br	-23%	68*	-2%	117*	/	-2%
CCc1ccc(/C=N\NC(=O)c2ccc(Br)o2)s1	-12%	90*	5%	100*	-38%	-61%
COc1cccc(C(=O)N/N=C(\C)CC(=O)Nc2ccc(N(C)C)cc2)c1	0%	41*	-34%	57	-48%	1%
Cc1ccc(C(=O)/C=C/Nc2ccc(S(=O)(=O)Nc3cc(C)nc(C)n3)cc2)cc1	5%	29*	-3%	29	-13%	2%
CC(=O)Nc1ccc(/C=C/c2nc(-c3ccccc3O)n(-c3ccccc3)n2)cc1	/	/	6%	/	/	/
CCOC(=O)C1CCCN(CCC(=O)Nc2ccc(OC)cc2OC)C1 (configuration not stated)	/	/	3%	/	/	/
CCN1C(=O)[C@@H]2[C@@H](c3ccc(-c4ccc(C(C)=O)cc4)cc3)N3CCCC[C@@]3(C(=O)OC)[C@@H]2C1=O	/	/	2%	/	/	-1%
O=C(c1cccs1)n1nc(-c2ccco2)nc1SCc1ccccc1	1%	26*	5%	41*	-84%	-2%
CCCc1ccc(S(=O)(=O)N2CCC(c3nnnn3-c3ccc(OC)cc3)CC2)cc1	/	/	2%	/	/	/
CC(C)c1ccc(S(=O)(=O)N2CCN(CC(=O)Nc3ccccc3C(F)(F)F)CC2)cc1	/	/	0%	/	/	/
COc1cccc(-c2csc(N3CCN(Cc4ccccc4)CC3)n2)c1	-5%	18*	-22%	32	-15%	?
CC(=O)Nc1cccc(-c2ccnc3c2CC(C)(C(=O)Nc2ccc(Cl)c(C(F)(F)F)c2)O3)c1 (configuration not stated)	/	/	1%	/	/	/
N#C/C(=C(/O)c1ccc(-c2cccc([N+](=O)[O-])c2)o1)c1nc2ccccc2s1	-15%	21	1%	53*	/	2%
c1ccc2[nH]c(SCc3ccc(-c4nnco4)cc3)nc2c1	?	18*	-5%	89*	-12%	5%
O=C(N/N=C\c1cn[nH]c1-c1ccccc1)c1cccs1	2%	40*	-8%	+	-10%	-28%
Cc1ccc(N=Nc2c(N)nn3c(C)cc(C)nc23)cc1	0%	21*	-3%	15	6%	22%
CCCCc1nc2cc(C(=O)NCc3cn(C)nc3C)ccc2o1	-9%	-8	2%	-13	-22%	-1%
CCOc1ccccc1OCCCC(=O)Nc1cc(S(=O)(=O)N2CCCCC2)ccc1C	/	/	6%	/	/	/
CCOC(=O)c1ccc(NC(=O)C2Cc3ccccc3C(=O)O2)cc1 (configuration not stated)	/	/	5%	/	/	/
O=C(Nc1ccc2c(c1)CCC2)C1CCCO1 (configuration not stated)	-3%	39*	-8%	53*	-2%	-3%
O=C(c1ccc(Cl)nc1)c1cccs1	0%	-3	-1%	15	1%	2%
Cc1[nH]c2ccccc2c1/C=N/NC(N)=S	1%	0	-4%	4	-1%	0%
O=c1c2ccccc2oc2ccc(NCCCN3CCOCC3)cc12	2%	36*	-8%	43*	1%	5%
CN(C(=O)c1ccc2c(=O)n3c(nc2c1)CCCCC3)c1ccccc1F	-4%	17*	-5%	-1	0%	-4%

Screening data (PubChem BioAssay)
